Reference: ChEMBL document CHEMBL1961873, “Compounds: GSK PKIS; Assays: Nanosyn kinase panel” (2012)

Columns and labels:
[1] = biological target: T1, Serine/threonine-protein kinase TBK1 (Homo sapiens) (UniProt Q9UHD2); conditions: at 1 µM;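 further: values are mean inhibition of TBK1, screened as part of the GSK published kinase inhibitor set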
T1 sequence (whole entry): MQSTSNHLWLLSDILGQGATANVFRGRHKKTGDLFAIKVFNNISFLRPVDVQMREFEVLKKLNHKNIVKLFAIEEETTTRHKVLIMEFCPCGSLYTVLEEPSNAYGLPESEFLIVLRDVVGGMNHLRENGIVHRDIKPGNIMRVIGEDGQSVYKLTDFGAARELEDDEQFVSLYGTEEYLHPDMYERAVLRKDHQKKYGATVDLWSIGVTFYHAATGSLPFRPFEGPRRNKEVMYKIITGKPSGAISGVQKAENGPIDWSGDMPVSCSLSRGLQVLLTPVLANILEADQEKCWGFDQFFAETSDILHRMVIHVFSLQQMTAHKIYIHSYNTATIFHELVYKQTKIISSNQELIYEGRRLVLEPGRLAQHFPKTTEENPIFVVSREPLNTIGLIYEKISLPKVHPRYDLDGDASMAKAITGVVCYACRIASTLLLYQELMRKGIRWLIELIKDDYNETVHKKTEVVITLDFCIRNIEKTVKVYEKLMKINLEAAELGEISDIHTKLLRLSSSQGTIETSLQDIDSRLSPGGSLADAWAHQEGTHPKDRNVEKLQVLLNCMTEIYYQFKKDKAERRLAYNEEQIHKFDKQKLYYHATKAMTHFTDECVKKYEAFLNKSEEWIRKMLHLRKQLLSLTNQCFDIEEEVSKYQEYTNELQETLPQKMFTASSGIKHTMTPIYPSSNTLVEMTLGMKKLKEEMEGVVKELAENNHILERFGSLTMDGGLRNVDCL

[2] = biological target: T2, Testis-specific serine/threonine-protein kinase 1 (Homo sapiens) (UniProt Q9BXA7); conditions: at 0.1 µM
T2 sequence (whole entry): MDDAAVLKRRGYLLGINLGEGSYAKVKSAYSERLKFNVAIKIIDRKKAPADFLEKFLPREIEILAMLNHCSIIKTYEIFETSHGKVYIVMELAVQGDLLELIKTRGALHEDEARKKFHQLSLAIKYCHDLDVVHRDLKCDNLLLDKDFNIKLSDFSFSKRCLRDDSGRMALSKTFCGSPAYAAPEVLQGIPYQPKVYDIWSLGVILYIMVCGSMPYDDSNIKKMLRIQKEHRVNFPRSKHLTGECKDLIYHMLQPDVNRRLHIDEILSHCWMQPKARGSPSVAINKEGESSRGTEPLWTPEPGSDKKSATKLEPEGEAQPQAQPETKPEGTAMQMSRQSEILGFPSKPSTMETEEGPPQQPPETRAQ

[3] = biological target: T2, Testis-specific serine/threonine-protein kinase 1 (Homo sapiens); conditions: at 1 µM
[4] = biological target: T3, Testis-specific serine/threonine-protein kinase 2 (Homo sapiens) (UniProt Q96PF2); conditions: at 0.1 µM
T3 sequence (whole entry): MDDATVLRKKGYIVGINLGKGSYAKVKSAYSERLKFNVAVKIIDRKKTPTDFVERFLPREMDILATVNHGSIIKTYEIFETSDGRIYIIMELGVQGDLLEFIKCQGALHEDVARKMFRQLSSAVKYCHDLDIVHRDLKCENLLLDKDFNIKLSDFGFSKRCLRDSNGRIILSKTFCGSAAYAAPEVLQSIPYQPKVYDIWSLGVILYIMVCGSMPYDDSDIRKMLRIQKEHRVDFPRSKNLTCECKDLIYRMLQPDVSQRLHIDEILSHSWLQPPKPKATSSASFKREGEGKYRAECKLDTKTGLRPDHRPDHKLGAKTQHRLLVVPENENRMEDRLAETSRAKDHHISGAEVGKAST

[5] = biological target: T3, Testis-specific serine/threonine-protein kinase 2 (Homo sapiens); conditions: at 1 µM
[6] = biological target: Casein kinase I isoform alpha (Homo sapiens) (UniProt P48729); conditions: at 0.1 µM
Sequence of Casein kinase I isoform alpha (Homo sapiens) (P48729 2-337 limits assumed): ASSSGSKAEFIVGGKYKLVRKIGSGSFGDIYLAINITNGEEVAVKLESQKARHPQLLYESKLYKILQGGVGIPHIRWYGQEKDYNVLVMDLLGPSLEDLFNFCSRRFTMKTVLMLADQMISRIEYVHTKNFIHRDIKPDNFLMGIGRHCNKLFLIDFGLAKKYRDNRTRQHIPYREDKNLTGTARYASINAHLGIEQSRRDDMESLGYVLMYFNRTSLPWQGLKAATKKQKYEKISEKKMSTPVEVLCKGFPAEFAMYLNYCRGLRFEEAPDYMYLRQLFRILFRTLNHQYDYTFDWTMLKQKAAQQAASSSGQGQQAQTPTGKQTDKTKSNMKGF

[7] = biological target: Casein kinase I isoform alpha (Homo sapiens) (UniProt P48729); conditions: at 1 µM
[8] = biological target: Casein kinase I isoform gamma-1 (Homo sapiens) (UniProt Q9HCP0); conditions: at 0.1 µM
Sequence of Casein kinase I isoform gamma-1 (Homo sapiens) (Q9HCP0 whole entry, looked up, canonical isoform): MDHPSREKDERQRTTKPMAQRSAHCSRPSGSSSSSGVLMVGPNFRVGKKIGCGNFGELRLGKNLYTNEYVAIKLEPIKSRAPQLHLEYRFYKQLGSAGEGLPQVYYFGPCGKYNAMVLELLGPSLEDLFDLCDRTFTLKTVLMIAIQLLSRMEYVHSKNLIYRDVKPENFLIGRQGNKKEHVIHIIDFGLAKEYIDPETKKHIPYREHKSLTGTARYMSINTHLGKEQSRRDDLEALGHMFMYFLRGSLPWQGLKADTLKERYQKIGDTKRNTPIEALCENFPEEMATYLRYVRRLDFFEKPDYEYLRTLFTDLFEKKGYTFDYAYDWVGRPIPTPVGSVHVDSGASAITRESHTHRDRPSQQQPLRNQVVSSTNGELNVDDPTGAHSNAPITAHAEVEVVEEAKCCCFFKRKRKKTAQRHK

[9] = biological target: Casein kinase I isoform gamma-1 (Homo sapiens) (UniProt Q9HCP0); conditions: at 1 µM
[10] = biological target: Casein kinase I isoform gamma-2 (Homo sapiens) (UniProt P78368); conditions: at 0.1 µM
Sequence of Casein kinase I isoform gamma-2 (Homo sapiens) (P78368 whole entry, looked up, canonical isoform): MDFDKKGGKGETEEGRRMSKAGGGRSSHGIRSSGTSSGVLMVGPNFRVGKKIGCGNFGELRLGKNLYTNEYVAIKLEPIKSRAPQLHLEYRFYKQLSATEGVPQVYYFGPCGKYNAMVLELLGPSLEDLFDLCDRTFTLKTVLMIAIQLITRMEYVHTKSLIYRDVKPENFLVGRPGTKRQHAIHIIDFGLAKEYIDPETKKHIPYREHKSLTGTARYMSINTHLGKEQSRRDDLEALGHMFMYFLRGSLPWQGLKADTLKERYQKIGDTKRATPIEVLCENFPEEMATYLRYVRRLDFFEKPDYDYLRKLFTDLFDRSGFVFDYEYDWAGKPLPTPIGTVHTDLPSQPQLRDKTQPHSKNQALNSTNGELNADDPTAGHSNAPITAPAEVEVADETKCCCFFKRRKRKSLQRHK

[11] = biological target: Casein kinase I isoform gamma-2 (Homo sapiens) (UniProt P78368); conditions: at 1 µM
[12] = biological target: Casein kinase I isoform gamma-3 (Homo sapiens) (UniProt Q9Y6M4); conditions: at 0.1 µM
Sequence of Casein kinase I isoform gamma-3 (Homo sapiens) (Q9Y6M4 whole entry, looked up, canonical isoform): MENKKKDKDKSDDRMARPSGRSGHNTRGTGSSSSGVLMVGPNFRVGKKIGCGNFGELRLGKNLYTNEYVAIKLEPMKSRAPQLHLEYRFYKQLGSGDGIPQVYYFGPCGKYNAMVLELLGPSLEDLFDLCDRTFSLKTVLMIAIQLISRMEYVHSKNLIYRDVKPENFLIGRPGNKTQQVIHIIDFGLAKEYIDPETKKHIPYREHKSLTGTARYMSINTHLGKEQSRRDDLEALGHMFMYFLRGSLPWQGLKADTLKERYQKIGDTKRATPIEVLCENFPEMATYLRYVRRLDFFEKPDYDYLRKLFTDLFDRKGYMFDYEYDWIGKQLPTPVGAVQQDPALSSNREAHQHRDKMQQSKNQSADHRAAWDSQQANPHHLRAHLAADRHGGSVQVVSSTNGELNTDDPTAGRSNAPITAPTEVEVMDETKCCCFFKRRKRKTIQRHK

[13] = biological target: Casein kinase I isoform gamma-3 (Homo sapiens) (UniProt Q9Y6M4); conditions: at 1 µM
[14] = biological target: Cyclin-dependent kinase 1 (Homo sapiens) (UniProt P06493); conditions: at 0.1 µM
Sequence of Cyclin-dependent kinase 1 (Homo sapiens) (P06493 whole entry, looked up): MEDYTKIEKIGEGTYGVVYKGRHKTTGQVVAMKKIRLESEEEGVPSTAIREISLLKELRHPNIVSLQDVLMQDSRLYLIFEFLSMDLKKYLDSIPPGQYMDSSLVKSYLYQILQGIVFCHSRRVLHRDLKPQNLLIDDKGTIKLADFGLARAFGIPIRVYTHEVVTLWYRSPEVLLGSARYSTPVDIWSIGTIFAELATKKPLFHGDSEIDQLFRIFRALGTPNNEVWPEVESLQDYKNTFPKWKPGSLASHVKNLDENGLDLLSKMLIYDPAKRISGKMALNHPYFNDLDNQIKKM

[15] = biological target: Cyclin-dependent kinase 1 (Homo sapiens) (UniProt P06493); conditions: at 1 µM
[16] = biological target: Cyclin-dependent kinase 2 (Homo sapiens) (UniProt P24941); conditions: at 0.1 µM
[17] = biological target: Cyclin-dependent kinase 2 (Homo sapiens) (UniProt P24941); conditions: at 1 µM
[18] = biological target: Cyclin-dependent kinase 2 (Homo sapiens) (UniProt P24941); conditions: at 0.1 µM; remark: listed apart in the source
[19] = biological target: Cyclin-dependent kinase 2 (Homo sapiens) (UniProt P24941); conditions: at 1 µM; remark: listed apart in the source
[20] = biological target: CDK3/Cyclin E (Homo sapiens) (UniProt P24864+Q00526); conditions: at 0.1 µM;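 further: reported percentages are mean inhibition values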
Sequence of CDK3/Cyclin E (Homo sapiens) (P24864 whole entry, looked up): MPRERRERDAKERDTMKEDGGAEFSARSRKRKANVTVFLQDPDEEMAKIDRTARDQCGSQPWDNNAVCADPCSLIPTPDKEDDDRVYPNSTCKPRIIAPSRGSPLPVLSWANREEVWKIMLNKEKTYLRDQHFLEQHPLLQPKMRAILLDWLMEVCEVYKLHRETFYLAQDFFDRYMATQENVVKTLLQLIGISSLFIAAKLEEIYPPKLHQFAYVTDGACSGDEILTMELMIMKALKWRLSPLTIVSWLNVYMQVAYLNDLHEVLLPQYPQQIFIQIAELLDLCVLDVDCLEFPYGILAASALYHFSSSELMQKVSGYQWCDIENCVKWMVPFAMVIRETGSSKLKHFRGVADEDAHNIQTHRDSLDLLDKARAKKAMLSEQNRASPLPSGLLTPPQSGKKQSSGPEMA
Sequence of CDK3/Cyclin E (Homo sapiens) (Q00526 whole entry, looked up): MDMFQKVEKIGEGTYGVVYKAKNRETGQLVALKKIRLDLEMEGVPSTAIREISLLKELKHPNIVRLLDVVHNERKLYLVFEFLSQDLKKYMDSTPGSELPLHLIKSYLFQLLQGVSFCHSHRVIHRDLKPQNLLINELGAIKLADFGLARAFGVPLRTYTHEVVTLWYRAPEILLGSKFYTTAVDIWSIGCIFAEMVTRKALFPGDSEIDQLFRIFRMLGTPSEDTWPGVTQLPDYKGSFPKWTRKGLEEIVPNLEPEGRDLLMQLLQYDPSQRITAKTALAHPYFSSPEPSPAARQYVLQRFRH

SMILES	inhibition [1] [%]	inhibition [2] [%]	inhibition [3] [%]	inhibition [4] [%]	inhibition [5] [%]	inhibition [6] [%]	inhibition [7] [%]	inhibition [8] [%]	inhibition [9] [%]	inhibition [10] [%]	inhibition [11] [%]	inhibition [12] [%]	inhibition [13] [%]	inhibition [14] [%]	inhibition [15] [%]	inhibition [16] [%]	inhibition [17] [%]	inhibition [18] [%]	inhibition [19] [%]	inhibition [20] [%]
CCn1c(-c2nonc2N)nc2c(C#CC(C)(C)O)ncc(OC3CCNCC3)c21	45.9	20.7	71.4	0.88	2.99	2.3	8.85	2.94	4.65	2.46	3.98	2.65	3.15	2.33	2.34	3.56	1.76	1.95	3.09	-1.98
CNC(=O)c1cc(-c2ccc(F)cc2)cc(-c2ccc(S(=O)(=O)N3CCCC3)cc2)c1N	1.13	2.57	3.21	1.51	1.66	2.27	3.11	2.3	2.21	2.4	2.38	3.27	0.61	-0.56	1.19	1	1.91	2.41	3.39	-1.31
CN1CCC(n2cnc(-c3ccc(F)cc3)c2-c2ccnc(Nc3ccccc3)n2)CC1	2.8	3.05	3.21	2.5	2.86	53.5	83.6	7.05	42	4.57	35.2	12.4	61.7	0.37	2.52	0.89	-0.3	1.14	2.14	2.38
COc1ccc(-c2nn3ncccc3c2-c2ccnc(Nc3ccc4c(c3)OCCO4)n2)cc1	1.43	-0.54	-0.16	1.42	-0.78	0	3.14	1.16	3.57	1.93	3.08	0.17	1.38	0.5	1.38	0.22	0.43	-0.84	-0.22	-2.12
COc1ccc(CNC(=O)c2ccc(-c3cc(-c4nnc(C)o4)ccc3C)cc2)cc1	4.66	3.31	6.39	2.67	6.58	-0.51	2.48	1.07	-0.25	1.05	0.62	0.01	0.83	1.08	1.37	-2.09	-1.7	1.68	3.08	3.23
Cc1cccc2c1NC(=O)/C2=N\Nc1ccc(S(N)(=O)=O)cc1	3.42	1.83	3.05	0.81	-1.61	1.01	4.19	2.88	3.11	1.59	2.46	0.83	1.98	0.2	2.23	1.45	3.8	2.45	3.99	2.34
COc1ccc(-c2cc3c(N)ncnc3o2)cc1	1.62	-1.68	1.43	-1.12	-0.58	-2.35	-1.14	-1.13	-0.49	-0.59	-0.54	-0.97	0.61	2.33	6.06	1.51	2.69	1.72	5.09	0.47
CC(C)COC(=O)c1ccc2c(c1)/C(=C/Nc1ccc(S(N)(=O)=O)cc1)C(=O)N2	82.9	11.4	50.2	-0.78	0.83	-2	1.61	-1.63	7.57	-1.09	14.2	-3.31	20.6	36.9	75.5	82	86.6	66.2	82.7	43.8
CNC(=O)c1cncc(/C=C/c2ccccc2Cl)c1	4.1	0.22	1.52	-0.03	2.91	0.76	-0.31	0.2	-0.31	0.91	-0.77	0.25	-0.89	0.47	3.2	0.6	-0.73	-0.47	0.52	0.31
COc1ccc2c(-c3ccnc(Nc4cccc(OC(F)(F)F)c4)n3)cnn2n1	31.6	3.88	7	3.39	2.18	2.85	9.17	3.59	6.06	3.21	7.44	4.96	6.47	5.27	41.2	11.1	60.1	14.8	57	3.19
c1ccc(-c2nc3n(c2-c2ccc4c(c2)OCO4)CCC3)nc1	2.71	0.83	-0.01	0.79	0.57	22.2	60.1	1.06	2.79	1.64	1.81	0.57	4.18	0.17	1.42	1.58	-5.6	2.41	3.84	2.37
Clc1ccc(-c2nn3ncccc3c2-c2ccnc(Nc3ccccc3)n2)cc1	2.57	0.84	0.18	2.19	-0.46	5.52	39.6	3.83	1.87	0.23	1.83	1.6	4.02	0.56	1.32	1.43	3.91	1.3	2.48	1.03
O=C(Nc1n[nH]c2cc(-c3ccc(F)cc3)ccc12)C1CC1	5.39	3.31	2.06	2.29	0.97	2.37	7.14	2.86	3.21	2.45	3.16	1.93	3.02	0.08	4.52	-0.94	5.81	2.56	6.81	2.18
Fc1ccc(-c2cc(-c3c[nH]nc3-c3ccccn3)ccn2)cc1	3.03	6.33	9.18	4.38	6.99	3.27	5.16	4.51	7.09	4.03	6.19	4.09	6.73	0.86	-0.63	2.51	5.92	2.72	3.29	2.03
